Laboratory results reported in ChEMBL document CHEMBL3988442, “University of Dundee, Small-Polar-MMV Screening Library” (2021).
For some assays here: Measured potencies and affinities stand elsewhere.

Legend:
Parameters in all cases: scale not given: direction of the effect not stated beside the values
[1] = biological target: Protein translocase subunit SecA (Escherichia coli (strain K12)) (UniProt P10408); assay: Assay to Identify E. coli SecA ATPase Inhibitors; assay type: functional; conditions: 30 µM
[2] = biological target: T1, Ubiquitin-activating enzyme e1, putative (Leishmania donovani (strain BPK282A1)) (UniProt E9BSI1); assay: Leishmania donovani Ubiquitin Activating Enzyme (LdE1); assay type: functional; conditions: 30 µM
T1 sequence (whole entry): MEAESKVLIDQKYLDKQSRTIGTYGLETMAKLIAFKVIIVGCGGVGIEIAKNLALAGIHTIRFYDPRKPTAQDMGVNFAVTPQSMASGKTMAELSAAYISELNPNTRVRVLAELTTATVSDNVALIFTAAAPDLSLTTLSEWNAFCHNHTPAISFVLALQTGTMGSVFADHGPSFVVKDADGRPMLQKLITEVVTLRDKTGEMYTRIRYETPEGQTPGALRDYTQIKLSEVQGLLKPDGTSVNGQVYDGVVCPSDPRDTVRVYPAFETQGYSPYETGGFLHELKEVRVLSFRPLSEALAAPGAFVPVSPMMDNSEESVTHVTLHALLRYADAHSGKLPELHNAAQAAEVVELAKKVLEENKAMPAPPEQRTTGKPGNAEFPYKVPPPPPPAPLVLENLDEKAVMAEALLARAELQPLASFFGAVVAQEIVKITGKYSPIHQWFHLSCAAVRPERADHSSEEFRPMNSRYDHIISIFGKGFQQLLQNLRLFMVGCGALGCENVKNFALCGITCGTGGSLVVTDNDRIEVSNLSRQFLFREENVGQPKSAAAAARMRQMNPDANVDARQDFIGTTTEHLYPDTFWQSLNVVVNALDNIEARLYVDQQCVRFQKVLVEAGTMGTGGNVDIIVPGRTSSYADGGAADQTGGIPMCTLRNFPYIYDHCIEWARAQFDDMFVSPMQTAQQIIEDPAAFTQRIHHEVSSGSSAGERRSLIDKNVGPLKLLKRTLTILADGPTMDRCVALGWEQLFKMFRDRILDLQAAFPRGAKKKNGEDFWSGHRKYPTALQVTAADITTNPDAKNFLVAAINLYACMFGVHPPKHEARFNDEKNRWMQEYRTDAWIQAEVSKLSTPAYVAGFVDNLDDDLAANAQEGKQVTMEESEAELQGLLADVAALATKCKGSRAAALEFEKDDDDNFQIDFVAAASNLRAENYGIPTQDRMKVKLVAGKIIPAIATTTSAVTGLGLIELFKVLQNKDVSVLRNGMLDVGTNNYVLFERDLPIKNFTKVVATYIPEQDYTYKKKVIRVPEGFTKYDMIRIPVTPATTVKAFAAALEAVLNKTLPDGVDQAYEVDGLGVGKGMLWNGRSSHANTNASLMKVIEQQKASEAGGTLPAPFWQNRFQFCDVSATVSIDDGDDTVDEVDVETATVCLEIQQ

[3] = biological target: AMP-activated protein kinase, AMPK (Homo sapiens) (UniProt P54646+O43741+P54619+Q9UGJ0+Q9Y478+Q13131+Q9UGI9); assay: AMP-dependent Kinase enzyme assay. An in vitro enzyme assay that detects ADP turnover that is directly proportional to AMPK activity. This uses naive AMPK that is activated during the assay with MK-8722; assay type: functional; conditions: 30 µM
[4] = biological target: Sialic acid-binding Ig-like lectin 9 (Homo sapiens) (UniProt Q9Y336); assay: Hs-Siglec9 ALPHAscreen SOP 20170721; conditions: 10 µM
Trypanosoma cruzi = assay: Trypanosoma cruzi phosphomannomutase and mannose-1-phosphate guanylyltransferase assay; assay type: functional; conditions: 10 µM
[5] = biological target: T2, Arginase-2, mitochondrial (Homo sapiens) (UniProt P78540); assay: in vitro enzyme assay to detect the production of urea directly proportional to the activity of Arginase II; assay type: functional; conditions: 33.3 µM; also: in the data most compounds retested in dose-response had high values
T2 sequence (whole entry): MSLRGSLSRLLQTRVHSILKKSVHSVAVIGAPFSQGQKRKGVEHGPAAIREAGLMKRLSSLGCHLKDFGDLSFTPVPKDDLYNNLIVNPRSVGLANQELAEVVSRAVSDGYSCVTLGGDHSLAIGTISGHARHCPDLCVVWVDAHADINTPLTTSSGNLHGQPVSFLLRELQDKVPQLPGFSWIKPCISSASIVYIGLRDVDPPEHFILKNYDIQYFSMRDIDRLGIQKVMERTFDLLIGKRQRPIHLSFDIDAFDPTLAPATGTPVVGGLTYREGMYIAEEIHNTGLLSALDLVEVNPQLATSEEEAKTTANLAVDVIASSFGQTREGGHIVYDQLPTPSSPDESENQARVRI

[6] = biological target: T3, Proteasome subunit beta (Trypanosoma cruzi) (UniProt O96673); assay: Trypanosoma cruzi proteasome chymotrypsin-like activity (TcProtChymo) assay.; also: in the data most compounds retested in dose-response had high values; assay type: functional; conditions: 9.37 µM
T3 sequence (whole entry): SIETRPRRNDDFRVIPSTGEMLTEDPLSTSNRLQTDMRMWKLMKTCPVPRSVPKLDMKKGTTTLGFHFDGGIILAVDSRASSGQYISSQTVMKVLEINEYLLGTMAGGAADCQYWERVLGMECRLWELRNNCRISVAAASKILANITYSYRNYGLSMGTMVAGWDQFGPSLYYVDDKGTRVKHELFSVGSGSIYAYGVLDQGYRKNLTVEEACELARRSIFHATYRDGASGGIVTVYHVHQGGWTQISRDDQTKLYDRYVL

Homo sapiens = species: Homo sapiens; assay: To identify inhibition of the IFN signalling (Jak-Stat) pathway via expression of an eGFP reporter gene under the control of an IFN-stimulated response element (ISRE) containing MxA promoter.; assay type: functional; conditions: 30 µM
[7] = biological target: T4, Tyrosyl-tRNA synthetase, putative (Trypanosoma cruzi (strain CL Brener)) (UniProt Q4DSP6); assay: Trypanosoma cruzi tyrosyl tRNA synthetase (TcYRS) _High Tyrosine SOP; assay type: functional; conditions: 30 µM; also: in the data most compounds retested in dose-response had high values
T4 sequence (whole entry): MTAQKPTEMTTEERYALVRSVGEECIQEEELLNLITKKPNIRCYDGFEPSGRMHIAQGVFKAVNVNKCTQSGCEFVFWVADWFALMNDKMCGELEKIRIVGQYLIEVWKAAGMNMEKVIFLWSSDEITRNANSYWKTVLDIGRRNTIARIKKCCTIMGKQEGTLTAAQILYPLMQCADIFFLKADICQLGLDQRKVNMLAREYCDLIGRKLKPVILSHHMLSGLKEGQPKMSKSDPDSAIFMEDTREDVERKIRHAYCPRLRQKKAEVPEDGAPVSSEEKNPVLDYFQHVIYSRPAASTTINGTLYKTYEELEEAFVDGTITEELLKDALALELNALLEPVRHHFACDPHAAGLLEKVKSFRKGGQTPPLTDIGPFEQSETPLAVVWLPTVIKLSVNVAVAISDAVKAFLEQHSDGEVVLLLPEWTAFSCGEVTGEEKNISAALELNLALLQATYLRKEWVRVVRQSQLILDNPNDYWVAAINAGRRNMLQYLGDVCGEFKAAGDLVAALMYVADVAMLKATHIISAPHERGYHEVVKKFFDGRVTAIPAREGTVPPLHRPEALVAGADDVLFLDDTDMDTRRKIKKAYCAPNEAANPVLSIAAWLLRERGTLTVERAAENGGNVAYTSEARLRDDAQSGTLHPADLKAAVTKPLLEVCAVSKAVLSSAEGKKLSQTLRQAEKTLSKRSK

[8] = biological target: T4, Tyrosyl-tRNA synthetase, putative (Trypanosoma cruzi (strain CL Brener)); assay: Trypanosoma cruzi tyrosyl tRNA synthetase (TcYRS) SOP; assay type: functional; conditions: 30 µM
[9] = biological target: Chromo domain-containing protein 1 (Saccharomyces cerevisiae (strain ATCC 204508 / S288c) (Baker's yeast)) (UniProt P32657); assay: ScCHD-1 Enzyme Inhibition Assay; assay type: functional; conditions: 30 µM; also: in the data most compounds retested in dose-response had high values
Sequence of Chromo domain-containing protein 1 (Saccharomyces cerevisiae (strain ATCC 204508 / S288c) (Baker's yeast)) (P32657 whole entry, the tested form may be a part): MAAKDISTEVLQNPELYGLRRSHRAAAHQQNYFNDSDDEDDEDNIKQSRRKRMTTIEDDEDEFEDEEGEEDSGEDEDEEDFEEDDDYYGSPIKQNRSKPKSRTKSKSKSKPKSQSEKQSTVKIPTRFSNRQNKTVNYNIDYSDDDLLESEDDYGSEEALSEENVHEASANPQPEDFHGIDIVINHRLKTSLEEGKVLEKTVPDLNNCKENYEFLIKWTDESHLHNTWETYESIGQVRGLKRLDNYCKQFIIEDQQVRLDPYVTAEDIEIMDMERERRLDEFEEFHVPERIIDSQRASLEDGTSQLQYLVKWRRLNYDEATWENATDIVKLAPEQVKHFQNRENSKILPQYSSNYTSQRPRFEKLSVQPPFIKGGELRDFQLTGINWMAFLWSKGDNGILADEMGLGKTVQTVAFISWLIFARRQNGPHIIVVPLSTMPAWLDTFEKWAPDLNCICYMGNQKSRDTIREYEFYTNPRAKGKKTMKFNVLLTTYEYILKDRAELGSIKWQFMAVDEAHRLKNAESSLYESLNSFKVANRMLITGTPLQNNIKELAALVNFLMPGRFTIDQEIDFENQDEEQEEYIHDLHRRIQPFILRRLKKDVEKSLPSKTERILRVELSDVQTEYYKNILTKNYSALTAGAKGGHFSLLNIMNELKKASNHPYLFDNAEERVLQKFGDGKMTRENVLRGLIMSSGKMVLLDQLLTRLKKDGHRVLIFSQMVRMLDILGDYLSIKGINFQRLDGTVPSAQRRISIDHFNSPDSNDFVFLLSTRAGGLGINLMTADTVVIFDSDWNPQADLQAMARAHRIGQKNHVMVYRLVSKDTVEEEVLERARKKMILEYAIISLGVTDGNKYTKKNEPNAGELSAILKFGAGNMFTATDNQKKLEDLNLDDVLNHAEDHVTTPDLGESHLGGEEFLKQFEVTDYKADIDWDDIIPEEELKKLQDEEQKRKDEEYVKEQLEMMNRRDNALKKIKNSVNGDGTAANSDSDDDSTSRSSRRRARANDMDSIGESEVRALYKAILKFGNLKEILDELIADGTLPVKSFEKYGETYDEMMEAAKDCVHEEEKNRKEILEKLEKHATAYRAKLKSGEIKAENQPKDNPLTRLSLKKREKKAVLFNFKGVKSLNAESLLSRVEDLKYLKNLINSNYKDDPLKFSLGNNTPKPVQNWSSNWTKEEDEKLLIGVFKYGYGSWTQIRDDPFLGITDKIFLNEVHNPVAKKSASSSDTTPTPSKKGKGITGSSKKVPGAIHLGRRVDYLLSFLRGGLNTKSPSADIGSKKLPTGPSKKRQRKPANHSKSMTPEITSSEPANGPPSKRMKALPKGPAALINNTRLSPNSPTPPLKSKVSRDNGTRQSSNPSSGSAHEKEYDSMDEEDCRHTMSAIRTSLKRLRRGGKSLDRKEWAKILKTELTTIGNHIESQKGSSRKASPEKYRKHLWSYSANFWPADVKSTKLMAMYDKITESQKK

Sequence of Protein translocase subunit SecA (Escherichia coli (strain K12)) (P10408 whole entry): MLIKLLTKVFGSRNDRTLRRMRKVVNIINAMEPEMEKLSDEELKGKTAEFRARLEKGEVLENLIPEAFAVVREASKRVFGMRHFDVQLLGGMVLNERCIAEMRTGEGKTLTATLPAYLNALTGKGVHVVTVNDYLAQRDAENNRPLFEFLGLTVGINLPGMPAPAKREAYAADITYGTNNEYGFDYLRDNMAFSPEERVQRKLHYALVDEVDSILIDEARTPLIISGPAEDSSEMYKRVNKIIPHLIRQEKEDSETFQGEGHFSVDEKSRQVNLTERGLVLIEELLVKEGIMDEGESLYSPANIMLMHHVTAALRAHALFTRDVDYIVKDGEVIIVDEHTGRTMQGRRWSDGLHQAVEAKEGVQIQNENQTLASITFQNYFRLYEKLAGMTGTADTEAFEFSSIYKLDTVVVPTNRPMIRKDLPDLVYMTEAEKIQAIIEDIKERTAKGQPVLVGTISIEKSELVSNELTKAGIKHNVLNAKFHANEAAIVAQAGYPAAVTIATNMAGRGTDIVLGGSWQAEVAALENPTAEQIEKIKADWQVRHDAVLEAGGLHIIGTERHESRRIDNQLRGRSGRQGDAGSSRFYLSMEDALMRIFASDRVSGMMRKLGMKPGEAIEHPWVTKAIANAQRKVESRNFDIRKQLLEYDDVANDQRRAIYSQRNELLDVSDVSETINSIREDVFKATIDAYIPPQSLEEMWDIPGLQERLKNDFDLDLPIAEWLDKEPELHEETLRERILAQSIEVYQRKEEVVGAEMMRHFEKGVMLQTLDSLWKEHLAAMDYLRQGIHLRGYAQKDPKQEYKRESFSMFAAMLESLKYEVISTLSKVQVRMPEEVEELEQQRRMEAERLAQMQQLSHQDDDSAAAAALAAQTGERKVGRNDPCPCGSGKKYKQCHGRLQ
Sequence of Sialic acid-binding Ig-like lectin 9 (Homo sapiens) (Q9Y336 whole entry): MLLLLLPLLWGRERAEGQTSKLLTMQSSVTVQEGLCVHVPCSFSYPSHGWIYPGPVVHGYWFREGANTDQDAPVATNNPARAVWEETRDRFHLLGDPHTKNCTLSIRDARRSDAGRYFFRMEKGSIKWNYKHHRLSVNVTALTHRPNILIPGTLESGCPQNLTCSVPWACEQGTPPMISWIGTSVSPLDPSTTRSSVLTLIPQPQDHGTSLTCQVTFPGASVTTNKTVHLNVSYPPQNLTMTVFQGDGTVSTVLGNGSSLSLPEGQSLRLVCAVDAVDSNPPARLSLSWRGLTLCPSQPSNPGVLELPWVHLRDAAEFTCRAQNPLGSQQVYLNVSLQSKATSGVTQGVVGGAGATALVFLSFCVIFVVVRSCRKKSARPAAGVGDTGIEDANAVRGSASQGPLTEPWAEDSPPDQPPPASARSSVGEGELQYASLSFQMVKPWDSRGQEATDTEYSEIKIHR

Row | SMILES | Percent Effect [1] [%] | Percent Effect [2] [%] | Percent Effect [3] [%] | Percent Effect [4] [%] | Percent Effect (Trypanosoma cruzi) [%] | Percent Effect [5] [%] | Percent Effect [6] [%] | Percent Effect (Homo sapiens) [%] | Percent Effect [7] [%] | Percent Effect [8] [%] | Percent Effect [9] [%]
1 | CC(C)N1CCC(CNCc2c[nH]nc2C(C)(C)C)C1 (stereo not given) | -2.43 | 29.7 | -3.65 | -3.23 | 5.19 | -14.4 | 17.1 | 22 | 9.36 | 23.5 | -10.6
2 | CN(C)C(=O)C1CN(Cc2ccccc2)CCN(S(C)(=O)=O)C1 (stereo not given) | -5.51 | 17.6 | 8.68 | 7.06 | 4.35 | -3.02 | 3.12 | 11.2 | 2.15 | 9.09 | -19.2
3 | Cc1cc(C)n(CCCNC(=O)[C@@H](C)NC(=O)OC(C)(C)C)n1 | -6.34 | 7.89 | 8.18 | 0.0654 | 7.5 | -4.73 | 13.3 | 5.91 | 3.19 | 10.4 | -1.9
4 | Cc1cc(C)n(CC2CCCN2CC(=O)N(C)Cc2cnn(C)c2)n1 (stereo not given) | -5.54 | 8.11 | -10.7 | 3.9 | 1.04 | -4.01 | 13 | 9.55 | 6.4 | 13.6 | -11.6
5 | COCCCC1CCCN(C(=O)CCc2cc(O)no2)C1 (stereo not given) | 0.503 | 4.17 | -6.36 | 2.98 | 1.46 | 13.2 | 18.2 | 12.3 | 8.42 | 15.4 | -2.19
6 | Cc1nn(C)c(C)c1C1CCCN1Cc1cccc(C(=O)N(C)C)c1 (stereo not given) | -2.08 | 7.59 | -8.35 | 3.65 | 4.06 | 0.76 | 2.54 | -16.6 | 4.43 | 8.86 | 0.0198
7 | CC(C)NC(=O)C1CN(C(N)=O)Cc2ccnn2C1 (stereo not given) | -0.679 | 10.7 | 5.48 | 1.25 | 0.579 | -58.2 | 9.91 | 0.0597 | 3.12 | 15 | -5.6
8 | CCc1noc(CNc2ccc(C(=O)N3CCCC(C)C3)cc2C)n1 (stereo not given) | -4.09 | 0 | 2.37 | 9.47 | 1.69 | 3.2 | 3.88 | 9.39 | 4.85 | 2.44 | -8.29
9 | O=C(c1cnc(-c2ccco2)s1)N1CCCC1Cn1cccn1 (stereo not given) | -4.62 | 3.8 | 8.45 | 0.321 | 2.97 | 1.5 | 9.09 | 13 | 7.29 | 5.06 | 0.437
10 | CCNc1cc2c(nn1)CCN(C(=O)Cc1noc3ccccc13)C2 | -6.38 | 13.2 | -1.77 | 6.44 | 5.51 | 0 | -3.47 | 5.21 | 4.43 | 16.1 | -4.69
